Out of some 360,000 compounds screened, about 4,200 (1.2%) were called active.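 Rule for the calls: active = mean replicate inhibition at least 60% with every replicate also reaching 60%; inconclusive = only one of the two criteria is met; inactive = mean below 60% and not all replicates reaching 60%.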 What follows is part of a selection rich in actives, with near analogues and random picks from the rest.

The term inhibition denotes the drop in the measured response relative to a control, in per cent.

The assay can be described thus: PAX8 transcriptional activity inhibition in RMG-I – RMG-I cells, luciferase, single concentration, primary screen (AID 652154).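 Note: luciferase light reporting Pax8 driven TPO promoter activity; plate controls were median of neutral control wells for no effect and mitoxantrone controls for full effect.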 As to conditions: RMG-I TPO-luciferase reporter, SteadyGlo, 24 h; at 12.6 µM; active compounds read high. Background: A reporter such as luciferase makes a cellular process visible.
Turning to `C[C@@H]1CCCCO[C@H](CN(C)C(=O)Nc2ccccc2)[C@H](C)CN([C@H](C)CO)C(=O)c2cc(NC(=O)Nc3ccccc3)ccc2O1`, the inhibition is 10.5% (inactive).
For the compound `Cc1cc2occ(CC(=O)NNC(=O)c3ccccc3F)c2cc1C`, the inhibition was -1.24% (inactive).
Take `COC(=O)C(CC#Cc1ccc2c(c1)[C@]1(C(=O)N2)[C@H](c2ccccc2OCCO)N2[C@H](c3ccccc3)[C@H](c3ccccc3)OC(=O)[C@H]2[C@@H]1C(N)=O)C(=O)OC`: the inhibition is 92.9% (active).
The result for `C[C@@H]1CN([C@H](C)CO)C(=O)c2cc(NC(=O)C3CCCCC3)ccc2O[C@H]1CN(C)C(=O)Nc1ccccc1` reads 9.45% (inactive).
For `Cc1ccc(-c2nc3ccc(Br)cn3c2Cc2ccccc2C(F)(F)F)cc1`, the inhibition is -163% (inactive).
The result for `COc1cccc(S(=O)(=O)N2CCCCN3[C@H](CO)[C@H](c4ccc(C#CC5CC5)cc4)[C@H]3C2)c1` reads 12.2% (inactive); that for `C=CC[C@]12C[C@@]3(O[C@H](c4ccc(C(F)(F)F)cc4)N=C3C[C@H](c3ccc(OC)cc3)[C@H]1C)N(C1CCN(Cc3ccccc3)CC1)C2=O`, -2.39% (inactive).
On to `O=S(=O)(Cc1ccccc1)N1CCCCN2[C@@H](CO)[C@@H](c3ccc(-c4ccc(F)cc4)cc3)[C@@H]2C1`, for which the inhibition was 44.5% (inactive).
For the compound `COCC(=O)N(C)C[C@@H]1Oc2cc(C3=CCCC3)ccc2S(=O)(=O)N([C@@H](C)CO)C[C@H]1C`, the inhibition is -21% (inactive).
Turning to `CN(C)C(=O)c1ccc(-c2ccc([C@H]3[C@H](CO)N4C(=O)CN(C(=O)C5CCCC5)C[C@@H]34)cc2)cc1`, the inhibition is -16.1% (inactive).
In the case of `O=C(C[C@H]1CC[C@@H]2[C@H](COC[C@@H](O)CN2C(=O)Nc2ccc(C(F)(F)F)cc2)O1)NCCc1ccncc1`, the inhibition was -6.11% (inactive).
For `C[C@@H]1CN([C@@H](C)CO)C(=O)c2cc(NC(=O)NC3CCCCC3)ccc2O[C@@H](C)CCCCO[C@H]1CN(C)Cc1ccccc1` the value was -10.1% (inactive).
Consider `CO[C@@H]1CN(C)C(=O)c2cc(NS(C)(=O)=O)ccc2OC[C@H](C)N(C(=O)C2CC2)C[C@@H]1C`, for which the inhibition is -16.6% (inactive).
`CN(C)CC#Cc1ccc([C@@H]2[C@H](CO)N3CCCCN(C(=O)Nc4ccc(F)cc4)C[C@@H]23)cc1`: the inhibition was 92.8% (active).
As to `Cc1ccc(S(=O)(=O)Nc2ccc3c(c2)CC(=O)N([C@@H](C)CO)C[C@H](C)[C@H](CN(C)Cc2ccccc2)O3)cc1`, the inhibition is -12.9% (inactive).
The result for `N#Cc1c(NC(=O)CCCl)sc2c1CCCCC2` reads 60.9% (active); that for `C[C@@H](O)C#Cc1ccc([C@@H]2[C@H]3CN(S(=O)(=O)c4ccccc4)CCCCN3[C@H]2CO)cc1`, -13.8% (inactive); that for `CN(C)C(=O)[C@H]1[C@H](CO)[C@H]2Cn3c(ccc(-c4ccc(F)cc4)c3=O)[C@H]2N1C(=O)c1ccccn1`, -7.59% (inactive).
As for `CC(C)NC(=O)Nc1ccc2c(c1)C(=O)N([C@@H](C)CO)C[C@@H](C)[C@@H](CN(C)C(=O)Nc1ccc(C(F)(F)F)cc1)OCCCC[C@H](C)O2`, the inhibition is -21.5% (inactive).
Take `C[C@@H]1CN([C@H](C)CO)S(=O)(=O)c2ccc(C#CC3CCCCC3)cc2O[C@H]1CN(C)C(=O)Cc1ccncc1`: the inhibition is 0.108% (inactive).
Regarding `CN(C)C=NC(=O)c1cccn1-c1ncc(C(F)(F)F)cc1Cl`, the inhibition is 5.77% (inactive).
As to `Cc1ccc(S(=O)(=O)N(C)C[C@H]2OCCCC[C@@H](C)Oc3ccc(NS(C)(=O)=O)cc3C(=O)N([C@H](C)CO)C[C@@H]2C)cc1`, the inhibition is -9.1% (inactive).
Take `COc1cc2c(cc1OC)CN(C(=O)c1cc(S(=O)(=O)N3CCCCC3)ccc1Cl)CC2`: the inhibition is -3.73% (inactive).
For `COc1ccc2[nH]c3c(C)c4cc[n+](C)cc4c(C)c3c2c1` the value was 70.3% (active).
For the compound `CO[C@@H]1CN(C)C(=O)c2cc(NC(=O)C3CC3)ccc2OC[C@H](C)N(CC2CC2)C[C@H]1C`, the inhibition was 7.02% (inactive).
As to `CCOc1cc(C(=O)N2CCc3cc(OC)c(OC)cc3C2)ccc1OC(F)F`, the inhibition is 86.2% (active).
